These results are taken from article PMC4552634, “A New Set of Chemical Starting Points with Plasmodium falciparum Transmission-Blocking Potential for Antimalarial Drug Discovery” (PLoS ONE, 2015).

Where two headings read alike, the source gives them in different places. The whole screen tested about 13,000 compounds, of which about 3,200 (25%) showed an effect of 50% or more. Some of the results follow.

The experiment has as its system P. falciparum stage V gametocytes. Set-up: BacTiter-Glo ATP luminescence viability of purified stage V gametocytes in 384-well plates, per cent inhibition versus DMSO. As to conditions: 48 h, 5 µM, inhibitor.

One may read the % Inhibition as the relative decrease from the control value, in per cent. As for `CCCC(=O)Nc1ccc(Nc2nc(C)cc(N3CCCC3)n2)cc1` [TCMDC-124718], the “% Inhibition” value was -11.42%. The same measure, in the same setting: then `O=C(Nc1ccc2c(c1)CCN2C1CCN(Cc2cccc(C(F)(F)F)c2)C1)c1ccco1` (stereo not drawn) [TCMDC-135065], with -42.49%; and `CN1CCN(c2ccc(-c3cccc(NC(=O)c4cccc(Cl)c4)c3)nn2)CC1` [TCMDC-125348], with 20.42%.

For the molecule `COC[C@H]1CCCN1Cc1ccc(-c2ccc(-c3nc4ccccc4[nH]3)s2)cc1` [TCMDC-136785], the “% Inhibition” value is -1.728%. The same measure, in the same setting: the same measure for `Cc1ccc2c(Cl)c(C(=O)N3CCCc4ccccc43)sc2c1` [TCMDC-125658]: 1.703%; for `CC(=O)Nc1nc(C(=O)Nc2cccc(-c3cccc(-c4nc5ccccc5[nH]4)c3)c2)cs1` [TCMDC-137121]: -11.21%. On the same count and under the same terms, then `CN(C(=O)C(C)(C)Oc1ccc(Cl)cc1)C1CCN(CCCCCNC(=O)/C=C/c2ccc(Cl)c(Cl)c2)CC1` [TCMDC-139990], with 51.05%. In the case of `CC(C)Oc1cccc(-c2ccc(C(=O)NCC3CCCN(Cc4cccc(C(F)(F)F)c4)C3)s2)c1` (stereo not drawn) [TCMDC-134362], the “% Inhibition” value turned out to be 86.43%. On to `NC(=O)c1ccc(C(=O)Nc2cccc(-c3ccc(-c4nc5ccc(C(F)(F)F)cc5[nH]4)cc3)c2)cc1` [TCMDC-132193], for which the “% Inhibition” value was found to be -16.46%. The same measure, in the same setting: the same measure for `CS(=O)(=O)NCCCNCc1ccc(-c2ccc(-c3nc4cc(C(F)(F)F)ccc4[nH]3)s2)cc1.O=C(O)C(F)(F)F` [TCMDC-133076]: -24.74%; for `CS(=O)(=O)c1ccc(-c2cncc(Cl)n2)cc1` [TCMDC-135191]: 20.05%. Take `O=C(Nc1ccccc1)N(Cc1ccc(-c2cccc(CNCc3ccc4c(c3)OCO4)c2)cc1)C1CCN(Cc2ccccc2)CC1` [TCMDC-140603]: the “% Inhibition” value was 101.1%. On the same count and under the same terms, then `COc1ccc(NC(=O)c2ccc(Br)c(C)c2)cc1N1CCN(Cc2ccccc2)CC1` [TCMDC-139031], with -19.8%. Consider `O=c1cc(NCCCNCc2cc(Br)cs2)[nH]c2ccccc12` [TCMDC-139310], for which the “% Inhibition” value is on record as -17.04%. `CO/C(=C\C=C\c1cc2cc(Cl)c(Cl)cc2[nH]1)C(=O)NC1CC(C)N(C)C(C)C1` (centres unmarked) [TCMDC-139085]: the “% Inhibition” value is -67.29%. Same read-out and setting: then `CC(C)CNCc1ccc(-c2ccccc2CNC2CCN(Cc3ccccc3)CC2)cc1` [TCMDC-140470], with 78.66%. In the case of `Cc1ccc(CNC(=O)[C@H](CC(C)C)Nc2cc(C)nc(NCC3CCCCC3)n2)cc1` [TCMDC-134918], the “% Inhibition” value is -23.99%. As for `CN1CCN(S(=O)(=O)c2ccc3nccc(Nc4ccc(Oc5ccccc5)cc4)c3c2)CC1` [TCMDC-138691], the “% Inhibition” value worked out at -22.54%. With `Oc1cccc(-c2nc3cc(C4=NC5CCCCC5N4)ccc3[nH]2)c1` (centres unmarked) [TCMDC-137219], the “% Inhibition” value (% Inhibition) is recorded as -17.08%. `COc1cccc(NC(=O)Nc2cc(C)nc3ccccc23)c1` [TCMDC-138950]: the “% Inhibition” value is given as -4.503%. Still for that read-out and setting: then `CO/C(=C\C=C\c1cc2cc(Cl)c(Cl)cc2[nH]1)C(=O)NCCCN1CCC(c2ccccc2)CC1` [TCMDC-139272], with 8.329%; and `CCn1c(-c2nonc2N)nc2c(-c3cccc(NC(=O)Nc4cccc(C(F)(F)F)c4)c3)ncc(OCCCN)c21` [TCMDC-136178], with 94.17%.

For the molecule `Cc1ccc(NC(C)C(=O)Nc2ccc(C#N)cc2)cc1S(=O)(=O)N1CCCCC1` (centres unmarked) [TCMDC-124508], the “% Inhibition” value is -17.26%. Still for that read-out and setting: the same measure for `O=S(=O)(c1c(Cl)cccc1Cl)N1CCCCC(c2ccc(C(F)(F)F)cc2)=N1` [TCMDC-134537]: 50.16%; for `C=CCN(c1ccc(OC)cc1)S(=O)(=O)c1ccc(Cl)c(C(=O)Nc2cccc(C#N)c2)c1` [TCMDC-123716]: -20.14%. With `CO/N=C(\C)c1ccc2c(c1)CCN(CCC1CCC(NC(=O)c3cccc(-c4noc(C)n4)c3)CC1)CC2` (stereo not drawn) [TCMDC-139923], the “% Inhibition” value is 19.53%. Still for that read-out and setting: then `COC(=O)[C@@H](NC(=O)[C@@H](Nc1ccc(C#N)c2ccccc12)C(C)(C)C)c1ccc(O)cc1` [TCMDC-136607], with 78.97%; and `CC(=O)N(Cc1cccc(-c2cccc(CNCCc3ccccc3)c2)c1)C1CCN(Cc2ccccc2)CC1` [TCMDC-140527], with 98.23%; and `CCN(CC)CCN(Cc1ccc(-c2ccc(C(F)(F)F)cc2)cc1)C(=O)Cn1c(CCc2cccc(F)c2F)nc(=O)c2cc(C)ccc21` [TCMDC-141014], with 48.99%. On the same count and under the same terms, then `CC(=O)Nc1cccc(C(=O)Nc2cccc(-c3ccc(-c4nc5cc(F)ccc5[nH]4)s3)c2)c1` [TCMDC-132142], with 5.899%. The same measure, in the same setting: then `CCOc1cc2ncnc(Nc3ccc(OCc4c(Cl)cccc4Cl)c(OC)c3)c2cc1OCC` [TCMDC-131927], with -5.801%. In the case of `CCC(C)NC(=O)Nc1ccc(-c2cccc(-c3nc4c(C)cccc4[nH]3)c2)cc1` (centres unmarked) [TCMDC-133238], the “% Inhibition” value is listed as -3.731%. Turning to `O=C(NCc1ccccc1)c1ccc(C(=O)NCC2CNCCO2)cc1` (centres unmarked) [TCMDC-136507], the “% Inhibition” value was 8.876%.

Consider `O=C(Nc1cccc(CN2CCCN(Cc3ccc4c(c3)OCO4)CC2)c1)c1cc2ccccc2s1` [TCMDC-141865], for which the “% Inhibition” value amounted to 83.34%. Regarding `Cc1c(-c2cccc(C(C)(C)NC3CCN(Cc4ccccc4)CC3)c2)cnc(N)c1C` [TCMDC-138300], the “% Inhibition” value amounted to 70.88%.

Take `CCCCCC(C)N=C(Nc1ccc(C#N)cc1O)Nc1cccc(Cl)c1Cl` (centres unmarked) [TCMDC-140222]: the “% Inhibition” value is -21.37%. Regarding `CC(C)COc1ccc(Cl)cc1Cc1ccc(-c2nc3ccc(Br)cc3[nH]2)o1` [TCMDC-136705], the “% Inhibition” value turned out to be 53.1%. The same measure, in the same setting: then `Cc1cc(C2CCN(CCCCNC(=O)c3ccc(-c4ccc(C(F)(F)F)cc4)cc3)CC2)c(C)cc1OCC(N)=O` [TCMDC-138800], with 4.975%; and `N#CC1(CCCNCCc2ccc(O)cc2)CCCc2c(O)cccc21` (stereo not drawn) [TCMDC-137732], with -11.73%; and `CCCC(CNCc1cccc(I)c1)CNc1cc(=O)c2ccccc2[nH]1` (centres unmarked) [TCMDC-139433], with 23.15%.

Take `O=C(/C=C/c1ccc(Cl)c(Cl)c1)NCCCCCCN1CCCN(C(=O)Nc2ccc(C(F)(F)F)cc2)CC1` [TCMDC-135937]: the “% Inhibition” value is on record as -27.04%. Same read-out and setting: the same measure for `COc1c(C2CCN(CCCCNC(=O)c3ccc(-c4ccc(Cl)cc4)c(OCC(N)=O)c3)CC2)ccc2c1CCCC2` [TCMDC-134373]: 13.03%; for `CC1(C)CCC(C)(C)c2c1ccc(C1CCN(CCCCNC(=O)c3ccc(-c4ccc(Cl)cc4)cc3)CC1)c2O` [TCMDC-135483]: 86.31%; for `CCc1cn2c3c(cc(C(=O)N[C@@H](Cc4ccccc4)[C@H](O)CNCc4ccccc4)cc13)N(C)S(=O)(=O)CC2` [TCMDC-135883]: 74.56%. The same measure, in the same setting: the same measure for `O=C(C=Cc1ccc(Cl)c(Cl)c1)NCCCCCN1CCC(CCNC(=O)c2ccc3c(c2)OCO3)CC1` [TCMDC-139568]: 96.26%; for `O=C(NCc1cccnc1)C(c1cc2ccccc2o1)N1CCN(C(c2ccccc2)c2ccccc2)CC1` (stereo not drawn) [TCMDC-141023]: 15.45%; for `CC1(C)N=C(N)N=C(N)N1OCCCc1ccccc1` [TCMDC-131689]: 3.846%. Still for that read-out and setting: the same measure for `O=C(/C=N/O)Nc1ccccc1[N+](=O)[O-]` [TCMDC-123981]: -3.715%. As for `COc1ccc(-c2ccc(NC(=O)c3ccc(C#N)cc3)cc2)cc1CN(C)CCO` [TCMDC-132521], the “% Inhibition” value is listed as 28.66%. As to `C/C=C/COc1ccc(-c2c(C)[nH]c(C)c(Cl)c2=O)cc1` [TCMDC-134729], the “% Inhibition” value stood at 76.24%. Same read-out and setting: the same measure for `CC(C)CCNC(=O)C1Cc2c([nH]c3cc(Cl)ccc23)C2(CCN(CCc3ccccc3)CC2)N1` (centres unmarked) [TCMDC-141294]: 25.11%.

Turning to `c1ccc(-c2cccc(-c3ccccn3)n2)nc1` [TCMDC-123985], the “% Inhibition” value was -15.75%. In the case of `CN(c1ncc(-c2cccc(CNCc3ccccc3O)c2)cn1)C1CCCCC1` [TCMDC-133137], the “% Inhibition” value amounted to -20.17%. The same measure, in the same setting: then `Cc1cc2c(cc1C(F)(F)F)N(C(=O)Nc1cnc(OCCN(C)C)c(C(F)(F)F)c1)CC2` [TCMDC-139848], with 26.2%; and `COc1cc(NC(=O)/C=C/c2ccccc2Cl)cc(OCCN2CCC(O)(c3ccccc3)CC2)c1` [TCMDC-140934], with -1.317%. Still for that read-out and setting: the same measure for `COc1cc(NC(=O)Nc2ccnc3ccccc23)cc(OC)c1` [TCMDC-139446]: 84.12%; for `Cc1ccc(C)c(C2CCN(CCCCNC(=O)c3ccc(NC(=O)c4ccc(Cl)cc4)cc3)CC2)c1` [TCMDC-138330]: -7.9%; for `COc1cc(Cc2cnc(N)nc2N)cc(OCCCCCC(=O)O)c1OC` [TCMDC-137677]: -23.13%. Same read-out and setting: the same measure for `COc1ccc(NS(=O)(=O)c2cc(NC(=O)Cn3ccccc3=O)ccc2N2CCCCC2)cc1` [TCMDC-124874]: 16.03%; for `COc1ccc(OCc2ccccn2)c(C2CCN(CCCCNC(=O)c3ccc(NC(=O)c4ccc(Cl)cc4)cc3)CC2)c1` [TCMDC-138311]: -15.54%.

As to `COc1ccc(CC(C)CON2C(N)=NC(N)=NC2(C)C)cc1` (centres unmarked) [TCMDC-131722], the “% Inhibition” value is reported as 5.106%. Same read-out and setting: the same measure for `CCN1CCCC(Nc2ccnc3cc4ccccc4cc23)C1` (stereo not drawn) [TCMDC-123499]: 94.14%; for `CCSc1nnc(C2CCCN(CC(=O)Nc3cc(C(F)(F)F)ccc3Cl)C2)n1CC` (centres unmarked) [TCMDC-123540]: 7.83%. On the same count and under the same terms, the same measure for `COc1cc(-c2nc(-c3ccc4c(c3)CCC4=NO)c(-c3ccncc3)[nH]2)ccc1OCCN1CCN(C)CC1` [TCMDC-141256]: -11.77%. The same measure, in the same setting: the same measure for `COc1cccc(-c2cnc(N)c(-c3nc4ccc(F)cc4[nH]3)c2)c1` [TCMDC-138791]: -6.276%.
